HP1b chromo inh: HTS for Inhibitors of HP1-beta Chromodomain Interactions with Methylated Histone Tails; AlphaScreen HP1-beta / biotin-H3K9me3 peptide binding; actives 0.56% (n = 390,000); Potency, µM (top dose mostly 114 µM), for the others: top-dose activity change, negative = inhibition, hits mostly inhibitors; Chromobox protein homolog 1 (Homo sapiens), P83916; note: nearly all actives have a fitted effect of over 70% in size
Target sequence (P83916 whole entry, looked up): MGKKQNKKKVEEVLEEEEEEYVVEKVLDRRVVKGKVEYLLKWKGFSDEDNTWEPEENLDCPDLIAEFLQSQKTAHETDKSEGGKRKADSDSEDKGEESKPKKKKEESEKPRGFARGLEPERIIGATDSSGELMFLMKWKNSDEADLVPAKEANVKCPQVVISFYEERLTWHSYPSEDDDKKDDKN
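AlphaScreen: HP1-beta (50 nM) preformed 30 min with biotin-H3(1-18)K9me3 peptide (50 nM) in PBS pH 7.4, 0.01% Tween-20. Compound added for 30 min at RT, then streptavidin donor/nickel chelate acceptor beads (10 ug/mL) for 30 min.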
G9a block: qHTS Assay for Inhibitors of Histone Lysine Methyltransferase G9a; Histone-lysine N-methyltransferase EHMT2 (Homo sapiens), Q96KQ7; actives 8.8% (n = 350,000); Potency, µM (series often up to 102 µM), without a hit: at the highest dose activity, negative = inhibition, usual class: inhibitors; AID 504332, 2011; G9a H3K9 monomethylation, AlphaScreen, 2 h; note: % is set by controls: 0 for no effect and ±100 for the full control effect; nearly all actives have a fitted effect of over 75% in size
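Enzyme 20 nM + cpd, 15 min RT; add b-H3K9 pep 500 nM / SAM 20 uM; 2 h RT; anti-H3K9me1 Ab 0.5 ug/mL + SA donor / anti-rabbit acceptor beads 20 ug/mL each, 10 min; AlphaScreen read.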
JMJD2A Tudor inh: qHTS Assay for Inhibitors of JMJD2A-Tudor Domain; actives 4.4% (n = 390,000); AlphaScreen JMJD2A-Tudor / H3K4me3 peptide binding; Potency, µM (doses to about 114 µM), for inactives: at the highest dose activity change, negative = inhibition, most hits filed as inhibitors; note: % is set by controls: 0 for no effect and ±100 for the full control effect; nearly all actives have a fitted effect of over 50% in size
PLK1 PBD block: qHTS for Inhibitors of PLK1-PDB (polo-like kinase 1 - polo-box domain): Primary Screen. Serine/threonine-protein kinase PLK1 (Homo sapiens), P53350. Plk1 PBD binding of FITC phosphopeptide, fluorescence polarization. Potency, µM, for the others: max response, negative = inhibition, actives largely listed as inhibitors. actives 2.8% (n = 360,000). AID 720504, 2013; note: series mostly up to about 57 µM; % is set by controls: 0 for no effect and ±100 for the full control effect; nearly all actives have a fitted effect of over 65% in size
Target sequence (P53350 whole entry, looked up, the tested form may be a part): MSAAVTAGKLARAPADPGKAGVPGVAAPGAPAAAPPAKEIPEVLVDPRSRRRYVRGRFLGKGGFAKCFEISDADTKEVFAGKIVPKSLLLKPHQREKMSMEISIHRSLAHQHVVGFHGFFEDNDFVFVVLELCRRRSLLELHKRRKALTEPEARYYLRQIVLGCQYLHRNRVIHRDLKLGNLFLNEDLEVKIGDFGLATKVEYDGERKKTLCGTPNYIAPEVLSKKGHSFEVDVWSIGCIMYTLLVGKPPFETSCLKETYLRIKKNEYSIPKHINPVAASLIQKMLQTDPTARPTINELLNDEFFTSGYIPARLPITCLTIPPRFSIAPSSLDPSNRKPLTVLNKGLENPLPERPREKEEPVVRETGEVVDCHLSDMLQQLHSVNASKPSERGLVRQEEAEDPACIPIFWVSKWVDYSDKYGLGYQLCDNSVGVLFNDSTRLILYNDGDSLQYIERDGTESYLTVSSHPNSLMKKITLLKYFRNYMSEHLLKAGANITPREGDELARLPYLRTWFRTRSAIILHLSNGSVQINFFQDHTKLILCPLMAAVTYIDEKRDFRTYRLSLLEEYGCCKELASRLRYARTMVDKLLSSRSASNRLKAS
BAZ2B block: qHTS Assay for Inhibitors of BAZ2B | Bromodomain adjacent to zinc finger domain protein 2B (Homo sapiens), Q9UIF8 | AlphaScreen BAZ2B-H3K14Ac peptide displacement | Potency, µM (highest dose often 114 µM), inactives show at the highest dose activity change, negative = inhibition, hits mostly inhibitors | actives 4.4% (n = 360,000); note: % is set by controls: 0 for no effect and ±100 for the full control effect; nearly all actives have a fitted effect of over 60% in size
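BAZ2B 50 nM plus b-H3(5-23)K14Ac 50 nM, PBS pH 7.4/0.01% Tween-20, 30 min RT; compound added (max 110 uM), 30 min RT; streptavidin donor/Ni-chelate acceptor beads 10 ug/mL final, 20 min dark; AlphaScreen read.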
Sfp PPTase inh: qHTS Assay for Inhibitors of Bacillus subtilis Sfp phosphopantetheinyl transferase (PPTase); AID 1490, 2009; Biochemical Sfp PPTase activity, qHTS; Potency, µM, for inactives: largest response in the series, negative = inhibition, actives largely listed as inhibitors; 4'-phosphopantetheinyl transferase ffp (Bacillus subtilis), Q9F4F7; actives 3.5% (n = 310,000);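 note: the enzyme is Sfp with the accession as filed and its product quenches rhodamine fluorescence; 0% = enzyme reaction without inhibitor and -100% = no enzyme wells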
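With Hepes-Na pH 7.6 buffer containing 10 mM MgCl2, Sfp (15 nM) modified BHQ-2-YbbR (12.5 uM) using rhodamine-CoA (5 uM). Two reads 30 minutes apart at 525/598 nm yielded each well's rate.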
The depositor's hits bear a star; ? = inconclusive; . = no result shown; [ ] = another dose, or the depositor's remark. Only some compounds are listed: those with a hit (about 12% of all), similar ones and a draw of the others. Calls come from the whole dose curve; as a rule, active = well fitted curve in the direction sought with a large enough effect; inconclusive = small, poorly fitted or top-dose-only effect, or another doubt; inactive = no such curve, though single readings can be large; an effect the other way counts as inactive or inconclusive. Potency is the fitted concentration of half-maximal effect.

SMILES | HP1b chromo inh | G9a block | JMJD2A Tudor inh | PLK1 PBD block | BAZ2B block | Sfp PPTase inh
Cc1ccc2c(CN3CCC(C)CC3)cc(=O)oc2c1 | 28.5% | 44.7µM* | -5.2% | -1.7% | -3.1% | -4.5%
Cc1ccc2occ(C3N[C@H](C(=O)O)CS3)c(=O)c2c1 (some centres not stated) | ? | 31.6µM* | 7.94µM* | ? | ? | 50.1µM*
COCCn1c(-c2ccccc2)nc2oc3cc(OC)ccc3c(=O)c2c1=O | 14.9% | 60.6%[59 µM] | -11.7% | -6.9% | -20.3% | 24.8%
CC(=O)N1CCN(c2ccc(NCc3ccc(-c4cccc(Cl)c4)o3)cc2)CC1 | ? | . | 39.8µM* | . | . | .
Nc1[nH]c(C(=O)c2ccccc2)c(-c2ccccc2Br)c1C(=O)NCc1ccc(-c2ccccc2)cc1 | . | . | . | -12.2% | . | .
COc1ccc(C2C(C#N)=C(N)SC(N)=C2C#N)cc1OC | 6.0% | ? | 56.2µM* | -22.0% | -11.3% | ?
Cc1cc(C(c2nnnn2Cc2ccccc2)N2CCOCC2)c(C)n1-c1ccc2c(c1)OCO2 (configuration not stated) | ? | 39.8µM* | ? | 0.6% | ? | 28.2µM*
CC1=NOC(=O)/C1=C\c1ccc(-c2ccc(Br)cc2C(=O)O)o1 | -5.2% | . | -15.3% | 2.67µM* | ? | ?
COC(=O)c1ccc(NC(=O)CN2C(=O)CSC2=O)cc1 | 4.7% | 0.1%[12.7 µM] | -8.3% | -10.2% | 23.0% | -7.9%
O=C(Nc1ccc(F)cc1)C1COc2ccccc2O1 (configuration not stated) | 39.6% | 39.8µM* | -5.3% | -0.4% | 3.4% | 3.9%
O=C(CN1CCN(c2cccc(C(F)(F)F)c2)CC1)NCc1ccccc1 | 21.1% | . | -15.0% | -12.1% | -8.5% | 3.3%
O=C(Cc1c[nH]c2ccccc12)NCc1ccco1 | 8.2% | ? | -17.9% | -10.9% | 50.1µM* | 8.0%
CCSC1=C(C#N)C(c2ccc(OC)c(OC)c2)CC(=O)N1 (configuration not stated) | 29.1% | -26.1%[12.7 µM] | -9.5% | -5.3% | -6.9% | 16.4%
CCc1ccc(OCCCCN(C)Cc2ccccc2)cc1 | ? | . | 14.1µM* | -7.8% | ? | -8.5%
Cc1nc2ncnn2c(N2CCN(C(c3ccccc3)c3ccccc3)CC2)c1C | 0.5% | ? | ? | -9.4% | ? | 79.4µM*
Cc1cc(C(=S)N2CCOCC2)c(C)n1-c1ccc(F)cc1 | 32.6% | . | -16.5% | ? | 44.7µM* | ?
O=C(c1cccc(F)c1)N1CCC2(CC1)CCN(c1cccc(-c3ccccc3)c1)CC2 | . | -11.6%[12.7 µM] | . | . | . | -8.2%
Cn1c2ccccc2c2nnc(SCC(=O)Nc3cccc(C(=O)O)c3)nc21 | 34.9% | 1.4% | -19.9% | -5.8% | -18.3% | 14.5%
COC(=O)N/N=C/C1=C[N+](=O)c2ccccc2[N+]1=O | . | -34.3%[2.33 µM] | . | . | . | 18.5%
Nc1c(Cl)ncnc1Nc1ccc(C(=O)O)cc1 | 28.5% | . | 12.6µM* | -6.1% | . | .
Cc1cc(C)c2c(c1)N[C@H](c1cccs1)[C@@H]1CCO[C@H]21 | 26.9% | 2.7% | -9.8% | -4.1% | -2.5% | 14.2%
CCN(Cc1ccncc1)C(=O)CC1C(=O)NCCN1Cc1ccc(F)c(F)c1 (configuration not stated) | 70.1% | ? | -9.7% | -14.0% | -28.7% | 79.4µM*
COc1ccccc1CC(NC(C)=O)C(=O)NC1CCN(C(=O)c2ccc(C)cc2)CC1 (configuration not stated) | 24.2% | -5.2% | 12.0% | 2.2% | 2.3% | 13.7%
C[C@H](NS(=O)(=O)OCC(Cl)(Cl)Cl)C1CC1c1ccccc1 (some centres not stated) | -17.3% | ? | 44.7µM* | -28.1% | ? | 9.5%
NC(=Nc1ccc(N)cc1)C(N)=Nc1ccc(N)cc1 | -24.8% | ? | 25.1µM* | 1.7% | 5.62µM* | 3.3%
SMILES | HP1b chromo inh | G9a block | JMJD2A Tudor inh | PLK1 PBD block | BAZ2B block | Sfp PPTase inh
Cc1sc2ncnc(SCC(=O)Nc3ncccc3O)c2c1C | -21.8% | 17.0%[12.7 µM] | 63.1µM* | ? | 39.8µM* | .
CC1(C)Cc2c(cnn2-c2ccc(F)cc2)C(NC(=O)C2=CC(=O)CC(C)(C)O2)C1 (configuration not stated) | . | . | . | -0.8% | . | .
CC1=NN(c2ccc(C(=O)OC(C)C)cc2)C(=O)/C1=C\C=C\c1ccco1 | ? | 4.47µM* | 17.8µM* | -15.1% | 3.98µM* | ?
O=C1C2C3C=CC(C3)C2C(=O)N1CNc1ccc(O)cc1 (configuration not stated) | . | 2.24µM* | . | . | 44.7µM* | 56.2µM*
CCN1CCCC1CNCc1ccc(OCc2ccc(Cl)nc2)c(OC)c1 (configuration not stated) | 25.8% | ? | -8.3% | -14.6% | -37.8% | -0.4%
CC(C)CN1CCC2(CC1)CCN(C(=O)c1csnn1)CC2 | . | -0.2%[12.7 µM] | . | . | . | ?
COCCCNC(=S)NNC(=S)Nc1ccccc1 | -17.7% | . | 1.58µM* | -11.0% | -4.3% | 44.7µM*
CN(C)c1ccc(O)c2c1CC1CC3C(N(C)C)C(=O)C(C(N)=O)=C(O)[C@@]3(O)C(=O)C1=C2O (some centres not stated) | 3.0% | . | 8.91µM* | -11.4% | . | .
COc1ccc(/C=c2/sc3nc(-c4ccccc4)c(-c4ccccc4)n3c2=O)cc1 | ? | 14.1µM* | -21.8% | -6.5% | ? | -16.0%
CC(=O)Nc1ccc2ccccc2c1 | 27.3% | 22.9%[12.7 µM] | -8.1% | -11.0% | 6.7% | 12.0%
COc1cc(OC)c2c(-c3ccccc3)cc(=O)oc2c1C(CC(=O)N1CCN(c2ccccc2)CC1)c1ccc2c(c1)OCO2 (configuration not stated) | . | -49.4%[59 µM] | . | . | ? | 1.4%
CC(C)c1ccc(CNc2nnnn2C)cc1 | 73.9% | 14.1% | -6.0% | -1.0% | ? | 16.5%
C/C=C/Cn1c(SCc2ccccc2)nc2c1c(=O)[nH]c(=O)n2C | -20.9% | 35.5µM* | -20.3% | 23.8µM* | -7.8% | ?

Bioassay records deposited in PubChem BioAssay by National Center for Advancing Translational Sciences (NCATS).
